# PubChem BioAssay (NCI)
# The panel holds about 83,000 compounds, 20% with a hit somewhere; the sample as a whole holds those more often.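 A percent growth of 40 corresponds to 60% growth inhibition; 0 means no net growth; -100 means all cells died. Active threshold: below 10.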 Calls of active or inactive are those of the source.
# System: A498 renal
# Assay: NCI-60 one-dose screen, 48 h (100 = growth as untreated, 0 = no growth, -100 = all killed)
# Conditions: 10 µM unless noted
# Experimental: Growth inhibition of the A498 human tumor cell line is measured as a screen for anti-cancer activity. Cells are grown in 96 well plates and exposed to the test compound for 48 hours. Compounds are tested at a single concentration, which is 10^-5 M for most compounds. The reported endpoint is percent growth (GI% or GIPRCNT), where numbers from 0 - 100% represent growth inhibition, and numbers from -100% - 0 represent cell death. For example, a value of 40 represents 60% growth inhibition. A value of 0 means no net growth occurred over the course of the experiment. A value of -40 indicates 40% of cells at the beginning of the experiment died by the end of the experiment. A value of -100 means all cells are dead at the end of the experiment.
# NCI-60 Human Tumor Cell Lines Screen was performed using the standard one-dose NCI protocol, which is described in more detail at https://dtp.cancer.gov/discovery_development/nci-60/default.htm.
# Compounds with GIPRCNT values below 10 were considered active. Activity score was based on GIPRCNT using the following formula: […]
# Score is 0 for GIPRCNT values of 100 or above, 50 for GIPRCNT values of 0, and 100 for GIPRCNT values of -100.
row,SMILES,growth
1,Cn1ccnc1C(=O)/C=C/c1ccc(NC(=O)c2ccc(F)cc2)cc1,78.1% (inactive)
2,Nc1ncc(-c2ccc3ncnc(N4CCc5cc(F)c(F)cc54)c3c2)cn1,-42.9% (active)
3,NC/C(=C/F)COc1ccc2nc(NCc3cccnc3)oc2c1,50.5% (inactive)
4,O=C(CCC(=O)N1CCOCC1)OCCCCCCSc1ccc([N+](=O)[O-])c2nonc12,12.8% (inactive)
5,CC(C)(C)c1ccc(CC(=O)Nc2sc3c(c2C(N)=O)CCC(=O)C3)cc1,47.7% (inactive)
6,Cn1ccnc1C(=O)/C=C/c1ccc(CNC(=O)c2ccc(S(F)(F)(F)(F)F)cc2)cc1,73.5% (inactive)
7,N#Cc1cnc2ccc(-c3cnc(N)nc3)cc2c1N1CCc2cc(F)c(Cl)cc21,-49.7% (active)
8,COc1cc(/C=C2\C(=O)Nc3cc(Cl)ccc32)ccc1OCc1ccc(F)cc1,94.2% (inactive)
9,CC(C)(C)c1ccc(C(=O)Nc2sc3c(c2C(N)=O)CCC(O)C3)cc1 (stereo not given),78% (inactive)
10,CCCn1cnc2c(c1=N)C(c1ccc(Cl)cc1)c1sc3c(CC)cccc3c1O2 (stereo not given),-8.25% (active)
11,CNC1CCc2c(sc(NC(=O)c3ccc(C(C)(C)C)cc3)c2C(N)=O)C1 (stereo not given),73.9% (inactive)
12,Cc1ccc(-c2cc3nc(C(Cl)Cl)nc(-c4ccco4)n3n2)cc1,-29.1% (active)
13,CC/C(=C/c1c(O)cccc1OC)c1ccc2c(OC)cccc2[o+]1,102% (inactive)
14,C=C(C)[C@@H]1CC[C@]2(C(=O)NCCCCCN(CCC#N)CCC#N)CC[C@]3(C)[C@H](CC[C@@H]4[C@@]5(C)CCC(=O)C(C)(C)[C@@H]5CC[C@]43C)[C@@H]12,48.9% (inactive)
15,Cc1nc(-c2ccccc2O)ccc1C(=O)N=Nc1c(O)[nH]c2ccc(Br)cc12,101% (inactive)
16,N#Cc1c(-c2cccs2)cc(-c2cnccn2)nc1SCC(=O)c1ccc(F)cc1,8.83% (active)
17,Cc1cc(S(=O)(=O)N(C)C)cc(NCC(=O)NC(=O)NCC(C)C)c1C,51.7% (inactive)
18,CCO/C=N/C1=C(C#N)C(c2ccc(Cl)cc2)c2sc3c(C)cccc3c2O1 (stereo not given),-5.08% (active)
19,O=C(CCn1c[n+](CC(=O)c2ccc(-c3ccccc3)cc2)c2ccccc21)Nc1cccc2cccnc12,88.7% (inactive)
20,CS(=O)(=O)Nc1cc(-c2ccc3ncc(C#N)c(NCc4ccccc4)c3c2)cnc1Cl,-57.2% (active)

row,SMILES,growth
1,C[C@@H](Nc1c(C#N)cnc2ccc(-c3cnc(Cl)c(NS(C)(=O)=O)c3)cc12)c1ccccc1,-49.8% (active)
2,COc1ccc(S(=O)(=O)NCCCNc2nccc(-c3[nH]c(-c4ccccc4)nc3-c3ccc(Cl)c(O)c3)n2)cc1,116% (inactive)
3,O=C(CNc1nc(-c2cccc([N+](=O)[O-])c2)cs1)Nc1cccc([N+](=O)[O-])c1,-77.4% (active)
4,COc1ccc(/C=C(/C)c2ccc3ccc(OC)cc3[o+]2)c(O)c1,110% (inactive)
5,CS(=O)(=O)Nc1cc(-c2ccc3ncc(C#N)c(NCc4cccc(F)c4)c3c2)cnc1Cl,-48.9% (active)
6,O=C(CSc1nnc(-c2ccc(Cl)cc2)n1-c1ccccc1)Nc1cccc(Cl)c1,95.9% (inactive)
7,O=C(CN1CCN(c2cc(=O)n(-c3ccccc3)c3ccccc23)CC1)Nc1ccc(F)cc1,53.6% (inactive)
8,CS(=O)(=O)Nc1cc(-c2ccc3ncc(C#N)c(Nc4cccc(Cl)c4F)c3c2)cnc1Cl,-50.9% (active)
9,COc1c(N2CC3CCCNC3C2)c(F)cc2c(=O)c(C(=O)N/N=C/c3ccc4c(c3)OCO4)cn(C3CC3)c12 (stereo not given),105% (inactive)
10,NS(=O)(=O)c1ccc(Nc2nc(SCc3ccccc3)nc3ccccc23)cc1,48.5% (inactive)
11,C#CCOc1ccc(/C=N\Nc2nc(-c3ccc(C)cc3)cs2)cc1OC,81.2% (inactive)
12,CCN(CC)c1cn(-c2ccc(S(N)(=O)=O)cc2)nn1,83.4% (inactive)
13,CCN(CC)c1ccc2c(c1)Oc1nc(N)c(C#N)c(N)c1C2Sc1ccc(F)cc1 (stereo not given),-1.93% (active)
14,O=C(CN1CCN(c2cc(=O)n(-c3ccccc3)c3ccccc23)CC1)Nc1nc(-c2ccccc2)cs1,66.2% (inactive)
15,CCOC(=O)C1=NNC(c2ccc(Cl)cc2)C1C(=O)N1C(=S)NC(=O)C1CC(C)C (stereo not given),95% (inactive)
16,Cc1occc1-c1nc2s/c(=C/c3ccc(-c4cc(C(F)(F)F)ccc4Cl)o3)c(=O)n2n1,105% (inactive)
17,O=S(=O)(NCCNc1nccc(-n2cnc3ccccc32)n1)c1ccc(Cl)cc1,84.8% (inactive)
18,NS(=O)(=O)c1ccc(Nc2nc(N/N=C/c3c[nH]c4ccccc34)nc(Nc3ccccc3)n2)cc1,51.2% (inactive)
19,O=C(c1ccc(O)c(C(=O)N2Cc3ccc(OCCC[P+](c4ccccc4)(c4ccccc4)c4ccccc4)cc3C2)c1)N1Cc2cccc(F)c2C1,85.7% (inactive)
20,CCN1CCN(Cc2cn(-c3ccc(S(N)(=O)=O)cc3)nn2)CC1,103% (inactive)
